# Screening data (PubChem)
# tim10-1 inh = growth inhibitors of tim10-1 mutant yeast, primary screen, luminescence, uHTS. S. cerevisiae tim10-1 ts strain growth, BacTiter-Glo, 24 h. inhibition, % at 20 µM. hit rate 2.2% among 330,000;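 active = inhibition of at least 40%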;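 also: mutant grown at 25 °C; 0% = DMSO wells with yeast and 100% = wells holding no yeast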
# TIM10 inh = growth inhibitors of isogenic TIM10 control yeast, primary screen, counter-screen for tim10-1 yeast inhibitor project, luminescence, uHTS | S. cerevisiae TIM10 strain growth, BacTiter-Glo luminescence, 24 h | inhibition, % at 10 µM | hit rate 1.4% among 330,000 | AID 463195, 2010;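 active = inhibition of 40% or more at the single tested concentration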;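 also: wild-type TIM10 isogenic control strain grown at permissive 25 °C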
# PfHsp90 yeast 2 = growth inhibition of PfHsp90-expressing yeast, primary screen, antimalarial PfHsp90 inhibitor project, S. cerevisiae, BacTiter-Glo luminescence, single point, set 2; BacTiter-Glo ATP, 48 h; yeast lacking PDR1 and PDR3 efflux regulators; hit rate 0.32% among 310,000; AID 504621, 2011; inhibition, % at 9.4 µM;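 active = every replicate shows inhibition above about 80%, whatever the replicate mean, limit read from the data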;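 also: 0% = DMSO neutral controls and 100% = 20 µM radicicol positive controls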
# tim23-1 inh = growth inhibitors of tim23-1 mutant yeast, primary screen, luminescence, uHTS | S. cerevisiae tim23-1 growth, BacTiter-Glo luminescence, 24 h | inhibition, % at 20 µM | hit rate 1.3% among 330,000 | AID 463212, 2010;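 active = growth inhibition of the mutant yeast at or above 50%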;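 also: temperature-sensitive mutant grown at 25 °C; plate controls were DMSO-treated mutant yeast for no effect and medium wells lacking yeast for full effect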
# B2AR ag = beta2AR agonists driving receptor internalization, primary screen, cell-based, FAP fluorogen, flow cytometry; Am2.2-beta2AR cells; response, % (concentration not given with the values); hit rate 0.43% among 340,000; AID 504454, 2011;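 active = response above a set limit, near 3 SD of response in nonfluorescent compounds, cut at about 42% in these data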
# Target sequence (P07550 whole entry, looked up): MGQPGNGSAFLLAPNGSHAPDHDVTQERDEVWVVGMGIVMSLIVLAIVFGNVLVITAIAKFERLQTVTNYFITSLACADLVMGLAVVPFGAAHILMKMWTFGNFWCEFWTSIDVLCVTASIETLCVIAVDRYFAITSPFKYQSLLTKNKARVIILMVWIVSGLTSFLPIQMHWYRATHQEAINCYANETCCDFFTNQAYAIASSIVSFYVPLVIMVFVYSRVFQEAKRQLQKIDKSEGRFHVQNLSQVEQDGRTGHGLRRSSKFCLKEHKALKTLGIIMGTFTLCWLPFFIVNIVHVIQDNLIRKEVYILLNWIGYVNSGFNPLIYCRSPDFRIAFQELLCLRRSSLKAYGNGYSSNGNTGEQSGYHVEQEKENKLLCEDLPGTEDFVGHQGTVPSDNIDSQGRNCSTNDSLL
# tim10-1 conf = growth inhibitors of tim10-1 mutant yeast, confirmation, single concentration, luminescence, S. cerevisiae; hit rate 56% among 7,400; shares compounds with tim10-1 inh; S. cerevisiae tim10-1 ts strain growth, BacTiter-Glo, 24 h; inhibition, % at 20 µM;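 active = inhibition of yeast growth at or above a set limit in either of two repeat tests at 20 µM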;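 also: tim10-1 mutant grown at permissive 25 °C to find synthetic lethal compounds; 0% = DMSO yeast wells and 100% = medium wells without yeast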
# * = called active by the depositor; i = inactive; nt = not tested or not shown. The list is not random: actives were taken first. Their share in the collection is about 3.8%.
SMILES,tim10-1 inh,TIM10 inh,PfHsp90 yeast 2,tim23-1 inh,B2AR ag,tim10-1 conf
OC1(c2ccc(OC(F)F)cc2)CSC(=Nc2cccnc2)N1C1CC1 (stereo not given),41*,-10,19,-1,15,24
CCCc1ccc(-c2cc(NC(=O)CSc3nnc(N)s3)n(-c3ccccc3)n2)cc1,43*,19,39,12,-4,11
COc1ccc(/C=C/C(=O)c2nc3ccccc3n2CC(=O)c2ccc(OC)cc2)cc1,41*,31,-49,39,2,37*
CCOc1ccc(N(C(C)C(=O)N2CCOCC2)S(C)(=O)=O)cc1 (stereo not given),-19,-13,20,5,-3,nt
CCN(c1cccc(C)c1)S(=O)(=O)c1ccc(-n2cccn2)cc1,13,19,-7,34,-34,nt
COc1cccc(OCC(O)CN2CCC(CN3C(=O)c4cccc5cccc(c45)C3=O)CC2)c1 (stereo not given),27,-2,-30,12,4,nt
Cc1sc(C(C2C(=O)CC(C)(C)CC2=O)C2C(=O)CC(C)(C)CC2=O)cc1[N+](=O)[O-],44*,37,8,47,19,41*
CC(=O)OCCc1c2ccccc2c(CCCN(C)C)c2ccccc12,40*,14,12,3,-35,28
C=C(C)c1cccc(C(C)(C)NC(=O)Nc2ccc(C(C)=O)cc2)c1,43*,14,9,34,4,22
O=C(CCNc1ccc(Cc2ccncc2)cc1)c1cccc([N+](=O)[O-])c1,43*,31,-1,23,-11,34*
CCn1cc(C(=O)N[C@@H](CCSC)C(=O)NCCN2CCOCC2)c(=O)c2cc3c(cc21)OCO3,-6,15,10,2,4,nt
CCOC(=O)c1c(-c2ccccc2)csc1NC(=S)NC,42*,19,15,27,0,38*
Oc1ccc(CN2CCN(c3ccccc3)CC2)c2cccnc12,66*,-34,12,18,-1,-37
O=C(COc1ccc(S(=O)(=O)NC2CCCCC2)cc1)N1CCN(c2cccc(Cl)c2)CC1,46*,18,23,25,-2,21
O=C(Nc1ccc(NC(=O)c2cccs2)cc1Cl)c1ccco1,-11,19,7,34,-13,nt
CCNC(=S)Nc1scc(-c2ccccc2)c1C(=O)OCC,41*,39,-11,33,-8,31
CC1(C)CC(=O)C2=C(C1)OC1=C(C(=O)CC(C)(C)C1)C2c1ccc(O)cc1O,44*,36,-18,46,93*,35*
C/C(CCc1oc2ccc(Cl)cc2c1-c1ccc(C)o1)=N\O,42*,37,-21,26,4,43*
CC1(C)N=C(SCC(=O)Nc2ccccc2)C(c2ccc(Cl)cc2)=N1,27,20,18,26,-12,nt
Clc1ccccc1-c1nn2c(-c3ccccn3)nnc2s1,40*,12,nt,30,-26,40*
CN(C)CCn1c2c(c(SCC(=O)N3CCc4ccccc43)nc1=O)CCCC2,1,12,nt,-4,-13,nt
O=C1/C(=C/c2ccccc2F)SC(=S)N1CC(=O)N1CCCCC1c1cccnc1 (stereo not given),45*,24,-29,36,-6,16
CSc1ccc(C2C(C(=O)c3ccco3)=C(O)C(=O)N2c2nnc(SC)s2)cc1 (stereo not given),19,6,5,23,2,nt
Nc1ccc(/C=C/C(=O)c2ccco2)cc1,15,11,-5,33,-2,nt
COc1ccc(Cl)cc1NC(=O)CN1CCC(n2nnc3cc(C)ccc32)CC1,40,17,22,31,1,16
SMILES,tim10-1 inh,TIM10 inh,PfHsp90 yeast 2,tim23-1 inh,B2AR ag,tim10-1 conf
COc1cc(/C=C2\CC/C(=C\c3ccc(OCCO)c(OC)c3)C2=O)ccc1OCCO,49*,10,-17,32,-336,40*
CC1CCN(S(=O)(=O)c2ccc3c(c2)NC(=O)CS3)CC1,42*,23,-2,46,4,23
Cc1c(Cl)cccc1NC(=S)NCc1cccs1,37,36,8,26,3,nt
O=C(N[C@H](CO)Cc1ccccc1)c1ccco1,2,-8,24,13,-1,nt
Cc1ccc2oc(C(=O)N(Cc3ccc(N(C)C)cc3)CC3CCCO3)c(C)c2c1 (stereo not given),40,1,-4,37,-8,-11
O=C1C(Cl)=C(Nc2cccc(O)c2)C(=O)N1Cc1ccccc1,42*,32,-7,32,-4,31*
COc1cccc(NCc2ccc([N+](=O)[O-])s2)c1,41*,34,13,41,-3,24
CC12CCC(=O)C=C1CCC1C2C(O)CC2(C)C1CCC2(O)C(=O)COC(=O)COCC(=O)O (stereo not given),nt,nt,1,nt,-10,nt
COc1cc2c(cc1OC)CN(C(=O)CSc1ccccc1C)CC2,-15,4,-15,14,-1,nt
COc1ccc(N/C(C)=C/C(=S)Nc2ccccc2)cc1,41*,15,5,26,0,15
CCOc1ccc(NC(=O)OCCN2CCN(CCc3ccccc3)C(C)C2)cc1 (stereo not given),nt,nt,3,nt,-6,nt
CN(C)CCCN(C(=O)c1ccc(S(=O)(=O)N2CCc3ccccc3C2)cc1)c1nc2c(F)cccc2s1,35,18,-8,4,31,nt
Cc1nc([N+](=O)[O-])c(C(=O)OCc2cccc(Br)c2)n1C,43*,7,nt,10,-8,33*
CCC(C)NC(=O)c1c(N)n(/N=C/c2ccccn2)c2nc3ccccc3nc12 (stereo not given),42*,35,-9,2,17,17
Cc1noc(C)c1COc1ccc(C(=O)N2CCN(S(=O)(=O)c3cccc(F)c3)CC2)cc1,4,18,nt,4,4,nt
Cc1cc(O)c2c(c1)C(=O)c1cc(O)cc(O)c1C2=O,45*,24,25,44,4,23
N#C/C(=C\c1ccccc1)C(=O)NNS(=O)(=O)c1ccc(Br)cc1,8,5,nt,25,1,nt
CCOC(=O)N1CCC(NC(=O)c2ccc3c(c2)N=C(C)c2c(C)ccc(C)c2S3)CC1,44*,22,-17,45,19,3
COCCNC(=O)/C(C#N)=C/c1ccc(SC)cc1,5,11,-4,-1,4,nt
COc1ccccc1N1CCN(C(=O)CCCN2C(=O)c3cccc4cccc(c34)C2=O)CC1,45*,28,-19,31,10,27
O=C(N/N=C/c1ccc([N+](=O)[O-])o1)c1cn(-c2ccccc2)nc1-c1ccc(Cl)cc1,26,30,nt,-1,12,nt
O=C(CCCn1c(=O)[nH]c2ccccc2c1=O)NC1CCCCCC1,16,9,8,14,-12,nt
